Results on ten compounds are retold here after PubChem BioAssay (EPA / NIEHS).

Values joined by “and” are separate entries in the source; they are usually repeats but may differ in a detail not shown here. Identical values can stand only once. Results filed as inconclusive are left out. Some structures have more than one record in an assay (separate samples or runs), and their calls can disagree. Active and inactive are the calls of the source. How the source made its calls, unless noted: active means hit-call score of the fitted dose curve at least 0.9, where 1 is the maximum; inconclusive means response in the unintended direction; inactive means score below 0.9.

The test system of assay [1] is Sodium/Iodide Symporter (NIS), SLC5A5 (gene 6528). Description: CPHEA_Stoker_NIS_Inhibition_RAIU: CPHEA's Radioactive Iodide Uptake (RAIU) Assay for Sodium/Iodide Symporter (NIS) Inhibition, Stoker and Laws Labs (AID 2283841). Summed up:
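hNIS-HEK293T-EPA cells incubated 2 h at room temperature with compound (0.001–100 uM, 0.5% DMSO) and 329 pM final 125I in HBSS/10 mM HEPES, pH 7.4. Intracellular 125I counted; normalised to DMSO maximal uptake, triplicate, three biological replicates.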

The test system of assay [2] is zebrafish Estrogen Receptor (ER2b), gene 317733. Description: ATG_zfER2b_XSP2: Attagene TRANS-FACTORIAL Multi-Species (XSP2) HepG2 Assay for zebrafish Estrogen Receptor (ER2b) (AID 2283823).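 Further: fitted upward as reporter gain over DMSO so potency reflects activation.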 The method, boiled down: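 Transcriptional induction measured as reporter mRNA (RT-PCR, fluorescent capillary electrophoresis) in transiently transfected HepG2 cells after 24 h dosing; DMSO served as negative control and baseline.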

For assay [3], the system named is frog Androgen Receptor (AR), gene 399456. Description: ATG_frAR_XSP2: Attagene TRANS-FACTORIAL Multi-Species (XSP2) HepG2 Assay for frog Androgen Receptor (AR) (AID 2283824).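 Further: reporter mRNA from GAL4-UAS units driven by Xenopus AR-Gal4 chimera; actives raise reporter signal above DMSO so AC50 reflects agonist-like induction.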 The method, boiled down: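 Reporter transcript induction, read by RT-PCR with fluorescent capillary electrophoresis, in human liver HepG2 cells carrying an exogenous Xenopus AR-Gal4 fusion and GAL4-driven reporters; chemical exposure 24 hours, activity scored upward against DMSO controls.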

The subject of assay [4] is zebrafish Androgen Receptor (AR), gene 100005148. The experiment in a line: ATG_zfAR_XSP2: Attagene TRANS-FACTORIAL Multi-Species (XSP2) HepG2 Assay for zebrafish Androgen Receptor (AR) (AID 2283825).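 Further: hits raise reporter mRNA above DMSO so AC50 reflects agonist-type gain.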 The method, boiled down:
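After 24 h compound exposure in medium with 3 nM 6-alpha-fluorotestosterone plus 1.5 nM norgestrel, HepG2 cells carrying zebrafish AR–GAL4 reporter constructs were assessed for reporter mRNA gain by RT-PCR and capillary electrophoresis.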

The test system of assay [5] is frog Estrogen Receptor (ER2), gene 100174814. Description: ATG_frER2_XSP2: Attagene TRANS-FACTORIAL Multi-Species (XSP2) HepG2 Assay for frog Estrogen Receptor (ER2) (AID 2283828). The method, boiled down: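 Cells were transfected with reporter constructs under GAL4-UAS control, dosed with chemicals for 24 h, then lysed for RNA; the frog ER2-driven reporter mRNA was quantified by capillary electrophoresis of labeled PCR fragments, with activity fitted upward from DMSO.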

Assay [6] has as its target Peroxisome proliferator-activated receptor gamma (Homo sapiens) (UniProt P37231). The experiment in a line: ATG_hPPARg_XSP2: Attagene TRANS-FACTORIAL Multi-Species (XSP2) HepG2 Assay for human Peroxisome Proliferator-activated Receptor gamma (PPARg) (AID 2283829).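 Further: actives raise reporter mRNA above DMSO so AC50 reflects PPARg activation.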 The method, boiled down: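 Human HepG2 cells carried transiently transfected Gal4 reporter units and were treated with chemical for 24 h alongside androgen-receptor stimulants (3 nM 6-alpha-fluorotestosterone, 1.5 nM norgestrel). Reporter transcripts were detected by RT-PCR with capillary electrophoresis, analysed in the positive direction against DMSO.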

Assay [7] deals with mouse Peroxisome Proliferator-activated Receptor gamma (PPARg), Pparg (gene 19016) (UniProt P37238). Description: ATG_mPPARg_XSP2: Attagene TRANS-FACTORIAL Multi-Species (XSP2) HepG2 Assay for mouse Peroxisome Proliferator-activated Receptor gamma (PPARg) (AID 2283830).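 Further: hits are gains in reporter mRNA above DMSO so AC50 marks activation.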 Summed up: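 Multiplexed TRANS reporter readout: after 24 h chemical exposure of transfected HepG2 cells (with 3 nM 6-alpha-fluorotestosterone, 1.5 nM norgestrel present), RNA reverse-transcribed, amplified, 6-FAM-labelled and resolved by capillary electrophoresis; mouse PPARg-Gal4 induction scored against DMSO.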
mouse Peroxisome Proliferator-activated Receptor gamma (PPARg), Pparg (gene 19016), sequence (P37238 whole entry, looked up, the tested form may be a part): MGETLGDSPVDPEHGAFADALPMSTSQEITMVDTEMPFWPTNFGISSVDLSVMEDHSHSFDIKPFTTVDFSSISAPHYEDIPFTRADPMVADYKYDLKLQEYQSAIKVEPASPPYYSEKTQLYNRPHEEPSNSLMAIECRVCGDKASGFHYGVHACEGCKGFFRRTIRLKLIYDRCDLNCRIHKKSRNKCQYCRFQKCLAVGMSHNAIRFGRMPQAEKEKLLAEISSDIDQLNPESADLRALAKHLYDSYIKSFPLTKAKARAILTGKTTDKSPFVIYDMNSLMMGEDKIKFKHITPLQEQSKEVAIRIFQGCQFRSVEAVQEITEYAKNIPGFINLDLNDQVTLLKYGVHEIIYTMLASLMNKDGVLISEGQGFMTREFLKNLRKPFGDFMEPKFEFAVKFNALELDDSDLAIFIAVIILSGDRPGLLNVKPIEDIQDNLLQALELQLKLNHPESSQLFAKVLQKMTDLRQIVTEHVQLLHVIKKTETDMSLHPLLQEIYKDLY

Assay [8] deals with Nuclear receptor subfamily 1 group I member 2 (Mus musculus) (UniProt O54915). Description: ATG_mPXR_XSP2: Attagene TRANS-FACTORIAL Multi-Species (XSP1) HepG2 Assay for mouse Pregnane X Receptor (PXR) (AID 2283831). Summed up: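 Fluorescence signals from capillary electrophoresis of RT-PCR-amplified reporter mRNA give the readout, gain-of-signal versus DMSO. Transfected HepG2 cells, 24 h dosing, medium contained 3 nM 6-alpha-fluorotestosterone and 1.5 nM norgestrel.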
Nuclear receptor subfamily 1 group I member 2 (Mus musculus), sequence (O54915 whole entry, looked up): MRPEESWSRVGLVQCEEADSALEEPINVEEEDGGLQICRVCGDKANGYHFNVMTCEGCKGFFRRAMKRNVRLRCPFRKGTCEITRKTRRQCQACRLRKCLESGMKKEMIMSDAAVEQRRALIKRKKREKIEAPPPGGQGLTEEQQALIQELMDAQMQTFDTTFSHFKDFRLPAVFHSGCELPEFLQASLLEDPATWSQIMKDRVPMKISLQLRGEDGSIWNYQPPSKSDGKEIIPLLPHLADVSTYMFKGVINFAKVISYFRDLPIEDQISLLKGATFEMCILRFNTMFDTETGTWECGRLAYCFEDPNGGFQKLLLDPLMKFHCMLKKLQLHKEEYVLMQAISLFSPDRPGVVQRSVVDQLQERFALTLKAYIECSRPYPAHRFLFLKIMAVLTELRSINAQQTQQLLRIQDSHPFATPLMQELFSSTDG

Assay [9] concerns the target zebrafish Thyroid Hormone Receptor alpha (TRa), thraa (gene 30670) (UniProt Q98867). Description: ATG_zfTRa_XSP2: Attagene TRANS-FACTORIAL Multi-Species (XSP1) HepG2 Assay for zebrafish Thyroid Hormone Receptor alpha (TRa) (AID 2283832).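 Further: actives raise zebrafish TRa-Gal4 reporter transcript above DMSO baseline.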 Summed up: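 Chimeric zebrafish TRa-Gal4 activity read in transfected human HepG2 as GAL4-UAS reporter transcripts, 24 h post-dose, via RT-PCR with labeled primer extension and capillary electrophoresis. Medium also carries 3 nM 6-alpha-fluorotestosterone and 1.5 nM norgestrel; DMSO baseline.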

The subject of assay [10] is zebrafish Peroxisome Proliferator-activated Receptor gamma (PPARg), gene 557037. The experiment in a line: ATG_zfPPARg_XSP2: Attagene TRANS-FACTORIAL Multi-Species (XSP2) HepG2 Assay for zebrafish Peroxisome Proliferator-activated Receptor gamma (PPARg) (AID 2283833).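 Further: actives increase reporter signal over DMSO so AC50 reflects activation.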 The method, boiled down: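 HepG2, transient MRTU transfection, 24 h compound; zfPPARg-GAL4 reporter mRNA by RT-PCR + capillary electrophoresis; gain-of-signal vs DMSO.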

The test system of assay [11] is turtle Thyroid Hormone Receptor, alpha (TRa), gene 101949057. Description: ATG_trTRa_XSP2: Attagene TRANS-FACTORIAL Multi-Species (XSP1) HepG2 Assay for turtle Thyroid Hormone Receptor, alpha (TRa) (AID 2283834).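 Further: hits raise reporter mRNA over the DMSO baseline so AC50 marks activators.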 The method, boiled down:
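Multiplexed TRANS reporter assay; HepG2 carrying NR-Gal4 constructs treated 24 h. mRNA of the GAL4-UAS reporter quantified via labelled RT-PCR fragments on a genetic analyzer, vs DMSO negative control.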

Assay [12] concerns the target zebrafish Thyroid Hormone Receptor beta (TRb), thrb (gene 30607) (UniProt Q9PVE4). Description: ATG_zfTRb_XSP2: Attagene TRANS-FACTORIAL Multi-Species (XSP1) HepG2 Assay for zebrafish Thyroid Hormone Receptor beta (TRb) (AID 2283836). Summed up: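 Reporter transcripts measured by RT-PCR, 6-FAM labelling, HpaI digestion and capillary electrophoresis after 24 h chemical exposure. Human HepG2 cells carry an exogenous zebrafish TRb-GAL4 chimera; medium included 3 nM 6-alpha-fluorotestosterone plus 1.5 nM norgestrel.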

Assay [13] addresses human Thyroid hormone Receptor alpha (TRa), THRA (gene 7067) (UniProt P10827). The experiment in a line: ATG_hTRa_XSP2: Attagene TRANS-FACTORIAL Multi-Species (XSP2) HepG2 Assay for human Thyroid hormone Receptor alpha (TRa) (AID 2283838). Summed up: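 Reporter transcripts were read by RT-PCR with fluorescent primer extension, HpaI digestion and capillary electrophoresis. These came from HepG2 cells carrying multiplexed TRa-Gal4 TRANS constructs, harvested 24 hours after dosing. The medium also held 6-alpha-fluorotestosterone (3 nM) and norgestrel (1.5 nM), and increases were fitted against DMSO.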

The target in assay [14] is frog Thyroid hormone Receptor alpha (TRa), thra-a (gene 397942) (UniProt P15204). Description: ATG_frTRa_XSP2: Attagene TRANS-FACTORIAL Multi-Species (XSP2) HepG2 Assay for frog Thyroid hormone Receptor alpha (TRa) (AID 2283839).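 On AC50: AC50 reflects induction of frog TRa-driven reporter mRNA above DMSO baseline.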 Summed up:
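Chimeric frog TRα-GAL4 activity in human liver cells measures reporter transcript induction 24 h post-dose. Detection uses RT-PCR, HpaI-digested labelled products and fluorescence capillary electrophoresis; DMSO serves as negative control.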

Assay [15] has as its target human Thyroid hormone Receptor beta (TRb), THRB (gene 7068) (UniProt P10828). The experiment in a line: ATG_hTRb_XSP2: Attagene TRANS-FACTORIAL Multi-Species (XSP2) HepG2 Assay for human Thyroid hormone Receptor beta (TRb) (AID 2283840).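 Further: actives raise reporter mRNA so potency reflects agonist-like gain of signal.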 The method, boiled down: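 Gain-of-signal reporter transcription, referenced to DMSO, was measured in transiently transfected HepG2 after 24 h exposure; labeled RT-PCR products were resolved by capillary electrophoresis. Assay medium included 3 nM 6-alpha-fluorotestosterone and 1.5 nM norgestrel.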

The nature of assay [16]: CEETOX_H295R_11DCORT_noMTC: CeeTox H295R High-throughput Steroidogenesis Assay for 11-Deoxycortisol (11DCORT), maximum tolerated concentration (MTC) filtered results only (AID 2283911; active means hit-call score of the fitted dose curve at least 0.9, where 1 is the maximum; inactive means score below 0.9). To be noted: actives raise or lower the signal. Summed up: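 Forskolin-primed (10 uM, 48 h) H295R adrenal cells are dosed for 48 h at 0.1% DMSO; medium 11-deoxycortisol is quantified by LC-MS/MS against a 7-point standard curve, with activity fitted in both directions versus DMSO.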

Assay [17] in a line: CEETOX_H295R_OHPREG_noMTC: CeeTox H295R High-throughput Steroidogenesis Assay for OH-Pregnenolone (OHPREG), maximum tolerated concentration (MTC) filtered results only (AID 2283912; active means hit-call score of the fitted dose curve at least 0.9, where 1 is the maximum; inactive means score below 0.9). The following applies: actives raise or lower the signal. Summed up:
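H295R; 10 uM forskolin 48 h pre-stim; test cpd in DMSO (0.1% final) 48 h; media MTBE-extracted, HPLC-MS/MS for OH-pregnenolone; bidirectional fit vs DMSO; no MTC (MTT) filtering.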

Assay [18] in a line: CEETOX_H295R_OHPROG_noMTC: CeeTox H295R High-throughput Steroidogenesis Assay for OH-Progesterone (OHPROG), maximum tolerated concentration (MTC) filtered results only (AID 2283914; active means hit-call score of the fitted dose curve at least 0.9, where 1 is the maximum; inactive means score below 0.9). The following applies: actives raise or lower the signal. The method, boiled down: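 Medium hormone measured by reverse-phase C18 HPLC with positive electrospray MS/MS after MTBE liquid-liquid extraction. Cells had 48 h forskolin (10 uM) prestimulation, then 48 h chemical dosing. Gain or loss of signal fitted relative to DMSO baseline.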

frog Thyroid hormone Receptor alpha (TRa), thra-a (gene 397942), sequence (P15204 whole entry, looked up, the tested form may be a part): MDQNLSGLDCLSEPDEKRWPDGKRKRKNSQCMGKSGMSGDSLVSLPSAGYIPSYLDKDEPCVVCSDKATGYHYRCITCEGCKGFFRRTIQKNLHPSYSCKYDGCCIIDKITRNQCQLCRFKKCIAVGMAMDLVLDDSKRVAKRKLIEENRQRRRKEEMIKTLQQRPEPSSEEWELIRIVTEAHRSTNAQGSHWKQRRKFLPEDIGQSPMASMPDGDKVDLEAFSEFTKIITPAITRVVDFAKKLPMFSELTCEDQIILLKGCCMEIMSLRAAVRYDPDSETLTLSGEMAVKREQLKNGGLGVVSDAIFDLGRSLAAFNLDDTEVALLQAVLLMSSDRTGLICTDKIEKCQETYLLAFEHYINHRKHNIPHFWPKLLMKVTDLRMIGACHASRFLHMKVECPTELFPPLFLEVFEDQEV
zebrafish Thyroid Hormone Receptor beta (TRb), thrb (gene 30607), sequence (Q9PVE4 whole entry, looked up, the tested form may be a part): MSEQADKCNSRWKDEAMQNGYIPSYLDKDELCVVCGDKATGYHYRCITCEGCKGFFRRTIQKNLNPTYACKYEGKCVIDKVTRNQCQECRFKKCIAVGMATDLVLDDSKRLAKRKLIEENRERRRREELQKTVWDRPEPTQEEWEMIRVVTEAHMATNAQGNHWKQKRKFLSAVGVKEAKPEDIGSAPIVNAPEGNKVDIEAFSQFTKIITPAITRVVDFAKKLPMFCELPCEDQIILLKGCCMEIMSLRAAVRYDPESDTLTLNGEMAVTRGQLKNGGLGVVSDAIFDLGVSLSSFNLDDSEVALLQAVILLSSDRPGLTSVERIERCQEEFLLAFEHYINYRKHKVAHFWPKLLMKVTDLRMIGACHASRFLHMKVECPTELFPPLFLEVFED
Peroxisome proliferator-activated receptor gamma (Homo sapiens), sequence (P37231 whole entry, looked up, the tested form may be a part): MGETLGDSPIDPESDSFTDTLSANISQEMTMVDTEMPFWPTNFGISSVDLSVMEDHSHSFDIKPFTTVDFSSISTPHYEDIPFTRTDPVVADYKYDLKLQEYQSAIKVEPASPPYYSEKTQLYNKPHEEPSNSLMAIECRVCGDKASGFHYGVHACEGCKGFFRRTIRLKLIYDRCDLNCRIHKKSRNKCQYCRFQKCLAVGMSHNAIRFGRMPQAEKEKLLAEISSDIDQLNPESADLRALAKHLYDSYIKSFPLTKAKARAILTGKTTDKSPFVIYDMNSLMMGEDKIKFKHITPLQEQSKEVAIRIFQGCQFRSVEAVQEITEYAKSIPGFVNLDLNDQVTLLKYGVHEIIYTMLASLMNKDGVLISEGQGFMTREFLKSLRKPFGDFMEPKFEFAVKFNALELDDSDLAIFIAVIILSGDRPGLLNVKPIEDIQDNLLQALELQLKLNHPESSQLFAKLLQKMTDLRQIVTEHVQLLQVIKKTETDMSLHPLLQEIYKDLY
zebrafish Thyroid Hormone Receptor alpha (TRa), thraa (gene 30670), sequence (Q98867 whole entry, looked up, the tested form may be a part): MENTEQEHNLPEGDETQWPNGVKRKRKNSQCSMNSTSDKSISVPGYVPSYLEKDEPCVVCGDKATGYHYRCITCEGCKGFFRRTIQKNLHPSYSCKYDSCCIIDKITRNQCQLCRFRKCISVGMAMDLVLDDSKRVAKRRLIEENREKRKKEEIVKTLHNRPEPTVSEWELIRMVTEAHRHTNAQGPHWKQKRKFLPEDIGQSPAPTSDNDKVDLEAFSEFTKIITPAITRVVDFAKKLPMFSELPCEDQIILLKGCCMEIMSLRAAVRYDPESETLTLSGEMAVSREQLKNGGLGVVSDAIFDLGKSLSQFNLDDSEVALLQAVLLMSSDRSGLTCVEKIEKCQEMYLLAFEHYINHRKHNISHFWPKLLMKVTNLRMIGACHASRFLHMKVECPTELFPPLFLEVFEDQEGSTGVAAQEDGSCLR
human Thyroid hormone Receptor alpha (TRa), THRA (gene 7067), sequence (P10827 whole entry, looked up, the tested form may be a part): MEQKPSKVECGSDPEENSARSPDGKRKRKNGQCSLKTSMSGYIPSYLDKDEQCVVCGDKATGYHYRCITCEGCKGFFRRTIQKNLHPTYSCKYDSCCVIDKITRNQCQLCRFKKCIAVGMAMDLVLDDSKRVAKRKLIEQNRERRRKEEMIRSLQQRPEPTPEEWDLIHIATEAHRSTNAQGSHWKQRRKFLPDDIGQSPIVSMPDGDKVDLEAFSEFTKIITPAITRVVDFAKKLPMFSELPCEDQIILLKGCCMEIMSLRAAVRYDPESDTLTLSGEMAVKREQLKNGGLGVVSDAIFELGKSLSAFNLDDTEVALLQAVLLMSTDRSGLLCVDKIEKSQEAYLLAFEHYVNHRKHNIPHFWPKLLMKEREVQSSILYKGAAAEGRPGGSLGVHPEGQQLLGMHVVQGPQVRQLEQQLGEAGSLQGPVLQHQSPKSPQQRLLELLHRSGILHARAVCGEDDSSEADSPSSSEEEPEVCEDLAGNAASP
human Thyroid hormone Receptor beta (TRb), THRB (gene 7068), sequence (P10828 whole entry, looked up): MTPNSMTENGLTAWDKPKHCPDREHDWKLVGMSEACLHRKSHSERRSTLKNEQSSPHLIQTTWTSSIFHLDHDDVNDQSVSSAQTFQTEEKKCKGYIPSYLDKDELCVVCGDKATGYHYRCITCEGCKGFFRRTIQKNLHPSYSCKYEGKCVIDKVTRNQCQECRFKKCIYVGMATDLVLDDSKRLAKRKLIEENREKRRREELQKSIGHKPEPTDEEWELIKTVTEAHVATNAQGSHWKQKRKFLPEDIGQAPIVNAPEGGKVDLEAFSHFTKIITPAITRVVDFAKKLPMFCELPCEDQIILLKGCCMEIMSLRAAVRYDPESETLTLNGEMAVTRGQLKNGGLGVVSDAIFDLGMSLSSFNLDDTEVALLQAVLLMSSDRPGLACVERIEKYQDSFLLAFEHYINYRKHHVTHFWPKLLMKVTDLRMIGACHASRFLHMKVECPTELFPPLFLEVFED

For `c1ccc(CCCc2ccccn2)cc1`, in assay [1], the outcome was inactive.
As to `CCCCCCCCC`, the outcome in [1] was inactive.
`O=C1c2ccccc2C(=O)N1SC1CCCCC1`: the result in [1] was inactive.
On the same count and under the same terms, for `c1ccc2[nH]ccc2c1` the value was “inactive”.
What is called AC50 is the concentration giving half of the maximal activity seen. With `O=C(Oc1ccccc1)c1ccc(O)cc1`, the AC50 in assay [2] was 51.2 µM (active) and 4.93 µM (active); in [5], 72.4 µM (active) and 4.8 µM (active); in assay [6], 100 µM (active); in assay [7], 68.1 µM (active); in assay [8], 33.2 µM (active); in assay [14], 166 µM (active). The result in assay [3], in assay [4], in [6], in assay [7], in assay [9] and in assay [10] was inactive. Besides, the call in [11], in assay [12], in assay [13], in assay [14] and in assay [15] was inactive.
With `Cc1ccc(C(C)C)cc1O`, the outcome in assay [16] and in assay [17] was inactive. In addition, in assay [18], the AC50 was 33 µM (active).
Turning to `CC(C)=CCCC(C)=CCCC(C)=CCO`, in assay [1], the result was inactive.
On to `BrC1CCC(Br)C(Br)CCC(Br)C(Br)CCC1Br` (configuration not stated), for which the outcome in [1] was inactive.
Consider `CCCCCCCCCCCCN`, for which the call in assay [2], in [3], in assay [8], in assay [10], in [11] and in assay [12] was inactive. For the same compound, in [14], the outcome was inactive. Besides, the AC50 is 55.1 µM (active) in assay [5]; 30 µM (active) and 11.9 µM (active) in [6]; 46.2 µM (active) and 37.7 µM (active) in assay [7].
Turning to `CCCCCCCCCCCCCCCCCC(=O)OCC(CC)CCCC` (configuration not stated), the result in assay [1] was inactive.
